# Assays:
# Assay in all cases: DAPPL (digital affinity profiling via proximity ligation, sequencing); 10 mM Tris-HCl pH 7.5, 50 mM NaCl, 1 mM DTT, 4% glycerol, room temperature, 30 min; GST-TFs on glutathione beads, 16-mer random dsDNA library, 0.1% formaldehyde crosslink after washing; high values mean tight binding
# FLI1 = target: T1, FLI1 (Homo sapiens, UniProt Q01543 1-452); settings: protein: recombinant; tags: N-terminal GST; dsDNA, one strand shown
# T1 sequence: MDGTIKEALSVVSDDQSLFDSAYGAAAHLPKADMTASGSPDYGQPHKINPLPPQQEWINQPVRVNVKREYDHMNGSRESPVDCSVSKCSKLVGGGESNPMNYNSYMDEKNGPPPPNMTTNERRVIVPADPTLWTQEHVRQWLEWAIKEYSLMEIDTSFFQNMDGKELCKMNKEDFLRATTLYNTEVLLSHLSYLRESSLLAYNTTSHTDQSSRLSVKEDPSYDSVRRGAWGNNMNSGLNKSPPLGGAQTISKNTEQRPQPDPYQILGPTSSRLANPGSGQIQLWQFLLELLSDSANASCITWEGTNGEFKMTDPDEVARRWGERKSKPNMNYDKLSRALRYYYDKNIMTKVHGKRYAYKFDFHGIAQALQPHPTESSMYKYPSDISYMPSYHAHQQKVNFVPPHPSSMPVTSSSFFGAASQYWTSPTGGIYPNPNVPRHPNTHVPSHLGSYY
# Summary of the method: (§1)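 Each value of binding signal is a hexamer's read frequency for a factor divided by the same hexamer's frequency in the tag-only sample. Barcoded, bead-captured GST fusions of human transcription factors made in yeast were pooled with that sample and incubated with 200 nmole of a random double-stranded 16-mer DNA library in Tris/NaCl/DTT/glycerol buffer at room temperature for 30 min. Washing, 0.1% formaldehyde crosslinking, proximity ligation, PCR and Illumina NextSeq500 sequencing followed.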
# ELK1 = target: T2, ELK1 (Homo sapiens, UniProt P19419 1-428); settings: protein: recombinant; tags: N-terminal GST; dsDNA, one strand shown
# T2 sequence: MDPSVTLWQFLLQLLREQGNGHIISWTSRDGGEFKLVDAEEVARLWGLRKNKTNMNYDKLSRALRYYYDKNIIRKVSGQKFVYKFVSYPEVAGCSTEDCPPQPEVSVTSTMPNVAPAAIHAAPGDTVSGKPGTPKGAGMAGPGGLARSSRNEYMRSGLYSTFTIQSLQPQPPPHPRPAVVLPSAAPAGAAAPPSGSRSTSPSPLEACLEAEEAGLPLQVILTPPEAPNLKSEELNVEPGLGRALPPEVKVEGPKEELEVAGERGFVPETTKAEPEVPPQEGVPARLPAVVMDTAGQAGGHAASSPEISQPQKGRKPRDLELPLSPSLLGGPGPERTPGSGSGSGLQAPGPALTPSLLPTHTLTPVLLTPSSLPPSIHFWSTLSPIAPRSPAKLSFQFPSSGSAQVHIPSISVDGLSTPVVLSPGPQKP
# Summary of the method: as §1
# GABPA = target: T3, GABPA (Homo sapiens, UniProt Q06546 1-454); settings: protein: recombinant; tags: N-terminal GST; dsDNA, one strand shown
# T3 sequence: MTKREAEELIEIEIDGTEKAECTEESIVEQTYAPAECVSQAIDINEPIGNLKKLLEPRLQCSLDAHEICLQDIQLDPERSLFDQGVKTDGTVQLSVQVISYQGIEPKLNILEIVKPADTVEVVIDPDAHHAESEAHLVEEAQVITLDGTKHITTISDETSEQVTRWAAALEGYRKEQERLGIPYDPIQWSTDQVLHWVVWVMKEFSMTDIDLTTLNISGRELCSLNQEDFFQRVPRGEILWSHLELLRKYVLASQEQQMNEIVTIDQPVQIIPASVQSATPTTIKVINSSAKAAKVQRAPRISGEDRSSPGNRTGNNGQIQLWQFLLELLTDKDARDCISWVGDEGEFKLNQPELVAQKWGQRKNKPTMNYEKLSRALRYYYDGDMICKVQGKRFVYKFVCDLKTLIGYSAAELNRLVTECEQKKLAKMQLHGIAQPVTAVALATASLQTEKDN
# Summary of the method: as §1
# ERG = target: T4, ERG (Homo sapiens, UniProt P11308 1-479); settings: protein: recombinant; tags: N-terminal GST; dsDNA, one strand shown
# T4 sequence: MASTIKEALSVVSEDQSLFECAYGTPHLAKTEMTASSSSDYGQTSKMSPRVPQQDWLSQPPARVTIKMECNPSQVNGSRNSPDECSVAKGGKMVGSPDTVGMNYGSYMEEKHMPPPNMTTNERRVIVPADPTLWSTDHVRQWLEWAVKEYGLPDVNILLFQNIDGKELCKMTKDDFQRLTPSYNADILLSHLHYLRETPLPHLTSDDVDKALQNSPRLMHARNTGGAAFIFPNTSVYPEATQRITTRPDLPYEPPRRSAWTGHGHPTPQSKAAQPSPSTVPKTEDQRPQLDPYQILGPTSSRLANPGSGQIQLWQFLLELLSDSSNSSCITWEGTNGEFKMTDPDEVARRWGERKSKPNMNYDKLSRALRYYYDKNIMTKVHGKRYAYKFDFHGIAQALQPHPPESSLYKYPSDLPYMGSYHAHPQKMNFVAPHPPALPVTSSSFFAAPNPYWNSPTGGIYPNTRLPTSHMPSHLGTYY
# Summary of the method: as §1
# ELF1 = ELF1 (Homo sapiens, UniProt P32519 1-619); settings: protein: recombinant; tags: N-terminal GST; dsDNA, one strand shown
# ELF1, sequence (P32519 whole entry): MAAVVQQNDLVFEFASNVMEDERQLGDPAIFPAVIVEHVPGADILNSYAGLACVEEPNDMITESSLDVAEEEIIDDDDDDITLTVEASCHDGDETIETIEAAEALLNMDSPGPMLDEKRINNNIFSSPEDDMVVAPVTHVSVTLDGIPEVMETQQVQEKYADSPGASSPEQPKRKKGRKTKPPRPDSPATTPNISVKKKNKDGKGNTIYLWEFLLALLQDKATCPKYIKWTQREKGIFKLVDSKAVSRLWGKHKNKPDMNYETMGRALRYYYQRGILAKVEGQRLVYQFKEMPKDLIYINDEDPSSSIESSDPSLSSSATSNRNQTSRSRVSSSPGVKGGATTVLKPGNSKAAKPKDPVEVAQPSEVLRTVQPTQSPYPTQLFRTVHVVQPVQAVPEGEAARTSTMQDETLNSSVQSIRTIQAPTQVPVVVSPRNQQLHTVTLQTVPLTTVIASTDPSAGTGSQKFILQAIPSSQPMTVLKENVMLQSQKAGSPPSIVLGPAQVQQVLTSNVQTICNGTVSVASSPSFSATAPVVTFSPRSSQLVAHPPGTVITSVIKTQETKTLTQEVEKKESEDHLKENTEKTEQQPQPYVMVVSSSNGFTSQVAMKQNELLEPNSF
# Summary of the method: as §1
# EHF = target: T5, EHF (Homo sapiens, UniProt Q9NZC4 1-300); settings: protein: recombinant; tags: N-terminal GST; dsDNA, one strand shown
# T5 sequence: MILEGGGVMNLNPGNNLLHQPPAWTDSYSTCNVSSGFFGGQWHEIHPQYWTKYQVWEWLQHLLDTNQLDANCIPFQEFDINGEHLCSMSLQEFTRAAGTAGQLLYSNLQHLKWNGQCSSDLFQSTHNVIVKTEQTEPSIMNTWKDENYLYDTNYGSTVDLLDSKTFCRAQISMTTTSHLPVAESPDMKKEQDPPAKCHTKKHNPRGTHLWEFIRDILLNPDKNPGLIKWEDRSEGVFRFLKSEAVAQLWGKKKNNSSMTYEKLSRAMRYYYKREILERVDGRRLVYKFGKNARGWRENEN
# Summary of the method: as §1
# SPI1 = SPI1 (Homo sapiens, UniProt P17947 1-270); settings: protein: recombinant; tags: N-terminal GST; dsDNA, one strand shown
# Summary of the method: as §1
# SPIB = SPIB (Homo sapiens, UniProt Q01892 1-262); settings: protein: recombinant; tags: N-terminal GST; dsDNA, one strand shown
# SPIB, sequence (Q01892 whole entry): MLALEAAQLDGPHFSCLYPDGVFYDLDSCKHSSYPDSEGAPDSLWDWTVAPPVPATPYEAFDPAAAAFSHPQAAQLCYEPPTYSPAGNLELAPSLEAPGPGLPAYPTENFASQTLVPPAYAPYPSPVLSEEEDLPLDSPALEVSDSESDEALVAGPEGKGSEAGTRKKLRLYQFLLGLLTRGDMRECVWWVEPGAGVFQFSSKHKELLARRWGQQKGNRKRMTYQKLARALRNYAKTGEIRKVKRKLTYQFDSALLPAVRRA
# Summary of the method: as §1
# ELK3 = target: T6, ELK3 (Homo sapiens, UniProt P41970 1-407); settings: protein: recombinant; tags: N-terminal GST; dsDNA, one strand shown
# T6 sequence: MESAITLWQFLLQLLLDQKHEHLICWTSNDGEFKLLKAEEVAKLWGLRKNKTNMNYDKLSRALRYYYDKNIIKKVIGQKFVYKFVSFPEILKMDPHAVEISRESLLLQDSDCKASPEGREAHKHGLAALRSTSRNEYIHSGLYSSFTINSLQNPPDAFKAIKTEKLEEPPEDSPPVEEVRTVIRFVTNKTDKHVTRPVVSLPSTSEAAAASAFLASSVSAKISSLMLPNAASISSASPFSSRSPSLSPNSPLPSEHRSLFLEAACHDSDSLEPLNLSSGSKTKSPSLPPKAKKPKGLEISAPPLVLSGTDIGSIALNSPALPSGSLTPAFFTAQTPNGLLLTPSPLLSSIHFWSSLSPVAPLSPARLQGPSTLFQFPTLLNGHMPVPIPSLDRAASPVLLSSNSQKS
# Summary of the method: as §1
# FEV = target: T7, FEV (Homo sapiens, UniProt Q99581 1-238); settings: protein: recombinant; tags: N-terminal GST; dsDNA, one strand shown
# T7 sequence: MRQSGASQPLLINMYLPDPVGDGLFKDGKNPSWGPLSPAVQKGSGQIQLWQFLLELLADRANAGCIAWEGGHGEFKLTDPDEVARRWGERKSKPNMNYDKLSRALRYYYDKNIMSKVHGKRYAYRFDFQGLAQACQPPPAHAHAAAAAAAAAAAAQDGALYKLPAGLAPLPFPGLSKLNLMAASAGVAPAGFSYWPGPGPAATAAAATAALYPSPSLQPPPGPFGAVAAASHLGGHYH
# Summary of the method: as §1
# ETV5 = ETV5 (Homo sapiens, UniProt P41161 1-510); settings: protein: recombinant; tags: N-terminal GST; dsDNA, one strand shown
# ETV5, sequence (P41161 whole entry): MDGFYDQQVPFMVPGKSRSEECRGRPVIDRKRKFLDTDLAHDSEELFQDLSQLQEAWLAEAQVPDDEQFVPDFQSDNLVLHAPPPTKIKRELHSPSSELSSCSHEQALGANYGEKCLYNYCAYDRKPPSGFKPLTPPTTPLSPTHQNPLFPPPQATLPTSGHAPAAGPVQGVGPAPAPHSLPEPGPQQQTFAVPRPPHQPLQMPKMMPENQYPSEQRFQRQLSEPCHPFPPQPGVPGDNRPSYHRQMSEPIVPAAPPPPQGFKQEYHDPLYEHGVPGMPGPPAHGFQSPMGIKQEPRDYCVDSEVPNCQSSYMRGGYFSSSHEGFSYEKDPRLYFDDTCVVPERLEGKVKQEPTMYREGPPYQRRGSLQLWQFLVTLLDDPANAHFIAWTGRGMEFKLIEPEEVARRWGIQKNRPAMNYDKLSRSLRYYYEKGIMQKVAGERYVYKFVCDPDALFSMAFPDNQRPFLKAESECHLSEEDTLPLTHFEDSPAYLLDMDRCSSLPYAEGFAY
# Summary of the method: as §1
# HSF1 = HSF1 (Homo sapiens, UniProt Q00613 1-529); settings: protein: recombinant; tags: N-terminal GST; chain copies: 3; dsDNA, one strand shown
# HSF1, sequence (Q00613 whole entry): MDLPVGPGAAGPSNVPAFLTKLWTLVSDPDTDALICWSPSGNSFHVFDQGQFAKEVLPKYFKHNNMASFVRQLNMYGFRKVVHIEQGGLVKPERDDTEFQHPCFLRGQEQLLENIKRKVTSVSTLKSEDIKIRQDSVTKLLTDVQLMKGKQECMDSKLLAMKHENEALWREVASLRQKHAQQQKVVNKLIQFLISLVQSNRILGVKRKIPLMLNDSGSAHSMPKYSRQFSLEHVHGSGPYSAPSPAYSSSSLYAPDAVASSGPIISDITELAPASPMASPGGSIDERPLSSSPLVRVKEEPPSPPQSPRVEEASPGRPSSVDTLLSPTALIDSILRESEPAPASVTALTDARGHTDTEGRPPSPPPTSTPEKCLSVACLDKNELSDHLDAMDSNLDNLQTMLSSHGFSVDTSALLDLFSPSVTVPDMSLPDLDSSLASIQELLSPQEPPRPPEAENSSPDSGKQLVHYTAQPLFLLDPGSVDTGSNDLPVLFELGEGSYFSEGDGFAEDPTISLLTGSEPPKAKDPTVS
# Summary of the method: as §1
# SPIC = target: T8, SPIC (Homo sapiens, UniProt Q8N5J4 1-248); settings: protein: recombinant; tags: N-terminal GST; dsDNA, one strand shown
# T8 sequence: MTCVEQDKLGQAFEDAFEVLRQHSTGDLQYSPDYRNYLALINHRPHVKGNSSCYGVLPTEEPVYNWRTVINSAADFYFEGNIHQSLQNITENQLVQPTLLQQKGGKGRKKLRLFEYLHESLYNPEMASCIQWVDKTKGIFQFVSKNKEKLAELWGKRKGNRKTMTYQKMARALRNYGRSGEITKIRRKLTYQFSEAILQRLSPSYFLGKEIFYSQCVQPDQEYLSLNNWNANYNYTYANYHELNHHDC
# Summary of the method: as §1
# ELF4 = ELF4 (Homo sapiens, UniProt Q99607 1-663); settings: protein: recombinant; tags: N-terminal GST; dsDNA, one strand shown
# ELF4, sequence (Q99607 whole entry): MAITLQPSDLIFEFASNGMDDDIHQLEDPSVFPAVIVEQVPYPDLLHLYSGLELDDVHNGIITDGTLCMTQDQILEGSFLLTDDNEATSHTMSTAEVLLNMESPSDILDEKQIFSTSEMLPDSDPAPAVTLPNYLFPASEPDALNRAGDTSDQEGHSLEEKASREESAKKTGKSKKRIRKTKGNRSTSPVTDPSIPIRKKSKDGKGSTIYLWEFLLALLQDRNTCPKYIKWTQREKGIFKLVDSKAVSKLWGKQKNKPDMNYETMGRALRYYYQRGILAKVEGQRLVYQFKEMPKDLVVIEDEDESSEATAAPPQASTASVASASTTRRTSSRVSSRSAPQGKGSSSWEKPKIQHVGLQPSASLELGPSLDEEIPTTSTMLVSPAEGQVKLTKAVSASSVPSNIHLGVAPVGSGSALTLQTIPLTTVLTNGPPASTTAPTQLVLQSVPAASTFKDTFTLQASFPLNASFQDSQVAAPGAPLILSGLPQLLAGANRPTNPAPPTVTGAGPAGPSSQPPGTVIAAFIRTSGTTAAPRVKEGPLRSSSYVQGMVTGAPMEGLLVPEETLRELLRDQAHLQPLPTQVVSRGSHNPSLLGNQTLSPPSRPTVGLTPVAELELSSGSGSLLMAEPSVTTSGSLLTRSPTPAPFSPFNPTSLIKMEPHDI
# Summary of the method: as §1
# ELK4 = target: T9, ELK4 (Homo sapiens, UniProt P28324-2 1-405); settings: protein: recombinant; tags: N-terminal GST; dsDNA, one strand shown
# T9 sequence: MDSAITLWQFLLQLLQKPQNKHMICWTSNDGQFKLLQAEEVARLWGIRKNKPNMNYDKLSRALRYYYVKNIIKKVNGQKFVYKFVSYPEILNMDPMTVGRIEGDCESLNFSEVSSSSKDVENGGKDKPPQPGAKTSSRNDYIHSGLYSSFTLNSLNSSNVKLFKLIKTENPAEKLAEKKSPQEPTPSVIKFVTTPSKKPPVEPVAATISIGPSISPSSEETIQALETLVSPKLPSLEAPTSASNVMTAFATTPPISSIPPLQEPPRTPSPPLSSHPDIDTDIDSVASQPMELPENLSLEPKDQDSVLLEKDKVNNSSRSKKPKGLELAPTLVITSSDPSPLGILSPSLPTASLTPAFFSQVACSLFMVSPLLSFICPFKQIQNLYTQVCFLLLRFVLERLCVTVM
# Summary of the method: as §1
# ETV2 = target: T10, ETV2 (Homo sapiens, UniProt O00321 1-342); settings: protein: recombinant; tags: N-terminal GST; dsDNA, one strand shown
# T10 sequence: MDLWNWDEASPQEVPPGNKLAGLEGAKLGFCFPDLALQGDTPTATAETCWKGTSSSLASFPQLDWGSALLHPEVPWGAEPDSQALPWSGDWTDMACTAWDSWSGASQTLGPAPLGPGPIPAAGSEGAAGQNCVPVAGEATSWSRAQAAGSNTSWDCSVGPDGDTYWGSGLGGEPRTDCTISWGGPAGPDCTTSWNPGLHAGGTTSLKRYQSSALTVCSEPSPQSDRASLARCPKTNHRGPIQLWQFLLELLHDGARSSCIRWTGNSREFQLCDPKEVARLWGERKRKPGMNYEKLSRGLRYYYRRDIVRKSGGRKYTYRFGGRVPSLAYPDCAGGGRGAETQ
# Summary of the method: as §1
# ELF3 = target: T11, ELF3 (Homo sapiens, UniProt P78545 1-371); settings: protein: recombinant; tags: N-terminal GST; dsDNA, one strand shown
# T11 sequence: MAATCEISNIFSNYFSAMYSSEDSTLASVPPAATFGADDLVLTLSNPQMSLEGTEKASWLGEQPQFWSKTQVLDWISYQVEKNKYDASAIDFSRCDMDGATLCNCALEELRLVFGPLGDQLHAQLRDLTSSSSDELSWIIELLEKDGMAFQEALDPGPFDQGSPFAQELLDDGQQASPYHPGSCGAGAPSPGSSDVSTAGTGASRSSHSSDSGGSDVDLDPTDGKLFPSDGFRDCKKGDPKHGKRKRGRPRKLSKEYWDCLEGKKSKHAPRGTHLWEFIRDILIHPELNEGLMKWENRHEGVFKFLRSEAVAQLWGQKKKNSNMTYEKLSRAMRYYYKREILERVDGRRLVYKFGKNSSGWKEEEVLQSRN
# Summary of the method: as §1
# CRX = CRX (Homo sapiens, UniProt O43186 1-299); settings: protein: recombinant; tags: N-terminal GST; dsDNA, one strand shown
# CRX, sequence (O43186 whole entry): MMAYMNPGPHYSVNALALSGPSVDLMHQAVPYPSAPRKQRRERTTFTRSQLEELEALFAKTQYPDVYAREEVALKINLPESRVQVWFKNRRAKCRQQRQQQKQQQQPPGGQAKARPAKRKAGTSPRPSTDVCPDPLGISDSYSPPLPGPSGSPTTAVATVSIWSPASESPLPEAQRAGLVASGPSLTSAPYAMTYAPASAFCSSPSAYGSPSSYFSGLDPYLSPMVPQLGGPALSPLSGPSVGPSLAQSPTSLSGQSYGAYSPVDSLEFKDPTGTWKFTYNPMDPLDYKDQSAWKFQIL
# Summary of the method: as §1
# ETV1 = ETV1 (Homo sapiens, UniProt P50549 1-477); settings: protein: recombinant; tags: N-terminal GST; dsDNA, one strand shown
# ETV1, sequence (P50549 whole entry): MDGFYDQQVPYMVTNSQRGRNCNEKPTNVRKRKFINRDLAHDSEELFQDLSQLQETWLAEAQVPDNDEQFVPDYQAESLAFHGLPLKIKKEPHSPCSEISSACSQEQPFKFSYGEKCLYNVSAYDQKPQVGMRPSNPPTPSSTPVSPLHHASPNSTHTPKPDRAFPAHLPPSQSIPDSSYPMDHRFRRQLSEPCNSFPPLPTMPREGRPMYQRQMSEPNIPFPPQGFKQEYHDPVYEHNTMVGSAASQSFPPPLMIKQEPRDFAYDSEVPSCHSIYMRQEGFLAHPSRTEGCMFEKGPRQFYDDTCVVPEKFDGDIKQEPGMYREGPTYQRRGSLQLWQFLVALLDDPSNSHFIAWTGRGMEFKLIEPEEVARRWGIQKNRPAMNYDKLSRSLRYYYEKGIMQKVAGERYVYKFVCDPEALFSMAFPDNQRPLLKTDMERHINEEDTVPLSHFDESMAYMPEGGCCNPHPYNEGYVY
# Summary of the method: as §1
sequence,measurement,setting,value
TTCATC,binding signal,FLI1,"1.36 fold enrichment (6-mer frequency, TF over GST control)"
same,binding signal,ELK1,"1.28 fold enrichment (6-mer frequency, TF over GST control)"
same,binding signal,GABPA,"1.29 fold enrichment (6-mer frequency, TF over GST control)"
same,binding signal,ERG,"1.22 fold enrichment (6-mer frequency, TF over GST control)"
same,binding signal,ELF1,"1.27 fold enrichment (6-mer frequency, TF over GST control)"
same,binding signal,EHF,"1.14 fold enrichment (6-mer frequency, TF over GST control)"
same,binding signal,SPI1,"1.27 fold enrichment (6-mer frequency, TF over GST control)"
same,binding signal,SPIB,"1.28 fold enrichment (6-mer frequency, TF over GST control)"
same,binding signal,ELK3,"1.32 fold enrichment (6-mer frequency, TF over GST control)"
same,binding signal,FEV,"1.21 fold enrichment (6-mer frequency, TF over GST control)"
same,binding signal,ETV5,"1.28 fold enrichment (6-mer frequency, TF over GST control)"
same,binding signal,HSF1,"1.29 fold enrichment (6-mer frequency, TF over GST control)"
same,binding signal,SPIC,"1.28 fold enrichment (6-mer frequency, TF over GST control)"
same,binding signal,ELF4,"1.27 fold enrichment (6-mer frequency, TF over GST control)"
same,binding signal,ELK4,"1.27 fold enrichment (6-mer frequency, TF over GST control)"
same,binding signal,ETV2,"1.25 fold enrichment (6-mer frequency, TF over GST control)"
same,binding signal,ELF3,"1.3 fold enrichment (6-mer frequency, TF over GST control)"
same,binding signal,CRX,"1.28 fold enrichment (6-mer frequency, TF over GST control)"
same,binding signal,ETV1,"1.25 fold enrichment (6-mer frequency, TF over GST control)"

# Source: publication PMC7862700, “An all-to-all approach to the identification of sequence-specific readers for epigenetic DNA modifications on cytosine”
